Assay results: paper PMC7819943, “Rice protein-binding microarrays: a tool to detect cis-acting elements near promoter regions in rice”
Over roughly 39,000 sequences, “fluorescence intensity (a.u.)” has its median near 4,300; the highest 2% begin near 39,000. This excerpt belongs to a sample that is enriched for the highest values.

These sequences were tested against T1, OsSMF1 (Oryza sativa, UniProt Q6ZLB0 1-436) (assay: protein-binding microarray (RPBM); PBS, 2% BSA, 51.3 ng/ul salmon testes DNA, 50 uM zinc acetate, 200 nM TF, 25 C, 1 h; high values mean tight binding). Settings: protein: recombinant; tags: N-terminal polyhistidine and DsRed monomer fusion (pET32a); chain copies: 2; label: CyDye5-dUTP incorporated in the synthesized complementary strand; 3' TTTTT single-stranded linker to array surface; dsDNA, one strand shown.
T1 sequence: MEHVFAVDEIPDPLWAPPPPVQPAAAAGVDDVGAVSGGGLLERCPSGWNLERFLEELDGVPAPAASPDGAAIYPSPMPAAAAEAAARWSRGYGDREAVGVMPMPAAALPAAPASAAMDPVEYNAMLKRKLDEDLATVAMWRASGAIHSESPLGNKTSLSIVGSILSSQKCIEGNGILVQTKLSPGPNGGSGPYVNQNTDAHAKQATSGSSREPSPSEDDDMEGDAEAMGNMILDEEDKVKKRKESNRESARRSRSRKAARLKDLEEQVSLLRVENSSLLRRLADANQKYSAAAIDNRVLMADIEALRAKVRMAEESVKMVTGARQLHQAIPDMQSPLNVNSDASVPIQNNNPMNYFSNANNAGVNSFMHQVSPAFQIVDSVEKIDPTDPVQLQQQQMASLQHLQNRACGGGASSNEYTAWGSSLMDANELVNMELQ
Summary of the method: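 Binding signal is reported as fluorescence intensity per feature (arbitrary units) from an Axon 4000B scanner. Incubation used 200 nM of each Ni–NTA-purified, N-terminally polyhistidine- and DsRed-fused transcription factor from E. coli BL21-CodonPlus on a double-stranded custom Agilent array for 1 h at 25 °C, with 50 µM zinc acetate in the buffer, followed by washing.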
With “AGCGGCGTCGTCTCGGCGGTGGCCGGTGCCACGGCGGCGGCGGAGTCACCTAGTGCAG” the binding signal was 6200 fluorescence intensity (a.u.).
In the case of “GGCCTGTCGTACAAGCCGCTTTGCTTGGGCATACAAGCAACGGAGTCACCTAGTGCAG”, the binding signal is reported as 65100 fluorescence intensity (a.u.).
For “AGAGCTGAGCCTTATGTGTGGTCTGTCTGTGCCTAGTCGACGGAGTCACCTAGTGCAG”, the binding signal was 48400 fluorescence intensity (a.u.).
“GATCACTGTACTGTACAGAGGCTAGCTCTAGCTAGGTAGCCGGAGTCACCTAGTGCAG” was tested, and the binding signal was 26000 fluorescence intensity (a.u.).
In the case of “TAGCATAGCCAACTGCTGACTCCAAATTATCTATAGTCAACGGAGTCACCTAGTGCAG”, the binding signal is reported as 3850 fluorescence intensity (a.u.).
In the case of “TTTAATTCAAATGCCACCTAAGCACCACGTCAGCGAAACCCGGAGTCACCTAGTGCAG”, the binding signal is reported as 42600 fluorescence intensity (a.u.).
For “TTTATATAATAGTTACTTACTATACTATTAATACTTGATTCGGAGTCACCTAGTGCAG”, the binding signal was 16600 fluorescence intensity (a.u.).
“TAATGAATTAGGGCATTGGATGTACCAACTTATGTTATATCGGAGTCACCTAGTGCAG” was tested, and the binding signal was 23300 fluorescence intensity (a.u.).
“AGCCTCTTCCATCTCGAGCCAGCTCATATTGATTATCCAACGGAGTCACCTAGTGCAG” was tested, and the binding signal was 4850 fluorescence intensity (a.u.).
In the case of “GCACATCTTCCTTAATTGCCAAAAGAGTAAATTTCACGAACGGAGTCACCTAGTGCAG”, the binding signal is reported as 43300 fluorescence intensity (a.u.).
In the case of “CGTTGCGCACGTACAGCTCACGCTCAAGTCGTACACATTACGGAGTCACCTAGTGCAG”, the binding signal is reported as 3840 fluorescence intensity (a.u.).
With “AGTACATAATTACGCACATGTGACACACACCACACATACTCGGAGTCACCTAGTGCAG” the binding signal was 3140 fluorescence intensity (a.u.).
For “ATACGATACCATAGGTATGTCAGCATGATATATATGTACTCGGAGTCACCTAGTGCAG”, the binding signal was 3890 fluorescence intensity (a.u.).
“TTTGTCTATAAATTTAGTCAAACTTGAAACAATTTGATTTCGGAGTCACCTAGTGCAG” was tested, and the binding signal was 14600 fluorescence intensity (a.u.).
With “ATGTCGTAGCTTTTAATTATATACTACTATAAATTTGATTCGGAGTCACCTAGTGCAG” the binding signal was 43700 fluorescence intensity (a.u.).
“TAGTTTCACTTATTATTTATTTCAGTAAAAGAAAGTTTCCCGGAGTCACCTAGTGCAG” was tested, and the binding signal was 3690 fluorescence intensity (a.u.).
In the case of “CACCTTCTTCAAGCTCCCTCCTCTGAAGCCTCTTCTTCTTCGGAGTCACCTAGTGCAG”, the binding signal is reported as 34900 fluorescence intensity (a.u.).
With “ACCATCTCTCTCTCTCTCTCTGCATGCATATCTTCTCCTCCGGAGTCACCTAGTGCAG” the binding signal was 3210 fluorescence intensity (a.u.).
With “CGTACAACGGGTGTGTGTTTGGAGCCTGTAGCATGTGGTGCGGAGTCACCTAGTGCAG” the binding signal was 4250 fluorescence intensity (a.u.).
In the case of “ATATAAATAGGTTTCGAGGTAGAATATCAAAACAAGGATGCGGAGTCACCTAGTGCAG”, the binding signal is reported as 39300 fluorescence intensity (a.u.).
With “AGGGAAAGATTCTAACAAATAAAGAAAAGAACAATGCAGCCGGAGTCACCTAGTGCAG” the binding signal was 3260 fluorescence intensity (a.u.).
“CTCATCTCAAGCTTTTCTCTCTCTCTCTCTCTTTGCACTACGGAGTCACCTAGTGCAG” was tested, and the binding signal was 4680 fluorescence intensity (a.u.).
“AAGAGAAAATTCAAGAAATATCATTACCAAAGTCCAAGAACGGAGTCACCTAGTGCAG” was tested, and the binding signal was 52800 fluorescence intensity (a.u.).
For “AGTGGAAGCAGGTCTTTTACTGATCGATCAAGGTCTGATGCGGAGTCACCTAGTGCAG”, the binding signal was 16800 fluorescence intensity (a.u.).
For “TGTGGTGTGTGTGTGGCTGAAACCGCGAGGCCGCCGCGAGCGGAGTCACCTAGTGCAG”, the binding signal was 3440 fluorescence intensity (a.u.).
With “CGCGGCGGCGGCGGCGCGAAGGCACGTGGCACGGCGCCGCCGGAGTCACCTAGTGCAG” the binding signal was 3420 fluorescence intensity (a.u.).
In the case of “TGCCAATGGTGTGTGCAATTGCAACATGCGTTTGGTTGTGCGGAGTCACCTAGTGCAG”, the binding signal is reported as 4100 fluorescence intensity (a.u.).
For “GGCGAAGAATGCAGACATGACACGGACCCATCGACGCGGGCGGAGTCACCTAGTGCAG”, the binding signal was 3340 fluorescence intensity (a.u.).
For “GGCGGAGAGGGTATGGACAACAGCGCCGAGGTGGCGTGGCCGGAGTCACCTAGTGCAG”, the binding signal was 5480 fluorescence intensity (a.u.).
For “GAGTTTAATTAATTAATTTCTTAAAATTGATGTCATCACACGGAGTCACCTAGTGCAG”, the binding signal was 3140 fluorescence intensity (a.u.).
For “CGTCGTCGCCGCCGCCGCCCTCTGCGTCGACGCTGCGGCACGGAGTCACCTAGTGCAG”, the binding signal was 3220 fluorescence intensity (a.u.).
In the case of “TCTCCACTTCAGAGACGGTCCCACCTGTCATCCGCTCATACGGAGTCACCTAGTGCAG”, the binding signal is reported as 4680 fluorescence intensity (a.u.).
In the case of “TTTGACATAGATGTGTTCCTCTAATGACATAGATGTGTTCCGGAGTCACCTAGTGCAG”, the binding signal is reported as 3230 fluorescence intensity (a.u.).
For “GAACGACCCGAACTTATGACTCATTTATGGTTTGTTTCTCCGGAGTCACCTAGTGCAG”, the binding signal was 8680 fluorescence intensity (a.u.).
With “AGTGAAGTCACAAGGAAGTGACGAGGATGAGGACGAGGAGCGGAGTCACCTAGTGCAG” the binding signal was 28700 fluorescence intensity (a.u.).
“GGTCCCGTCAGGGAAGGACCCCACGTCCTCGGTTCCATTCCGGAGTCACCTAGTGCAG” was tested, and the binding signal was 3910 fluorescence intensity (a.u.).
For “GAAATCTAATTTTATCCACGAGACTATAGTGAGCCTACTCCGGAGTCACCTAGTGCAG”, the binding signal was 39700 fluorescence intensity (a.u.).
For “CCTAAAATACATGACCAGCCCACACAGGACTTAACCCACACGGAGTCACCTAGTGCAG”, the binding signal was 3230 fluorescence intensity (a.u.).
In the case of “GAACGGTAGAATGATTATTGCTCCTTCAGTTTTCGAGTAACGGAGTCACCTAGTGCAG”, the binding signal is reported as 3320 fluorescence intensity (a.u.).
For “ACACACACACACACCCACCACACCACCCCGGCCGCTTCCGCGGAGTCACCTAGTGCAG”, the binding signal was 3210 fluorescence intensity (a.u.).
With “TATATTCAATGCTATGTTTAATGAAACTAATTTGGATATTCGGAGTCACCTAGTGCAG” the binding signal was 65100 fluorescence intensity (a.u.).
In the case of “TTTTCCGGATCGAATTGCCACGTAAGCGCCACGTCAATGACGGAGTCACCTAGTGCAG”, the binding signal is reported as 48300 fluorescence intensity (a.u.).
For “ATATTCGTCTCTATCGCTTAAGGCGGTTAGTTGCGTGTCACGGAGTCACCTAGTGCAG”, the binding signal was 3930 fluorescence intensity (a.u.).
“GTGAGAACTGAGAGGAGCGTCGGAAGAAGACCGGAAGAAGCGGAGTCACCTAGTGCAG” was tested, and the binding signal was 4580 fluorescence intensity (a.u.).
In the case of “GCGGTGGCGGTTGGGGTGGCGAGTGGGGAGGAGGAGGCGGCGGAGTCACCTAGTGCAG”, the binding signal is reported as 5880 fluorescence intensity (a.u.).
With “CGGAGGGAGTATAAAAGAACAATACTTCTATAAATTTTGTCGGAGTCACCTAGTGCAG” the binding signal was 40300 fluorescence intensity (a.u.).
With “GATAACCGTAACTAACCGGCTTGGTCAGCAAGCCAAAGTGCGGAGTCACCTAGTGCAG” the binding signal was 6310 fluorescence intensity (a.u.).
“GGCTGCGGCGCTGTCCCTCCGTCTGCGTGATCCGACAACCCGGAGTCACCTAGTGCAG” was tested, and the binding signal was 3800 fluorescence intensity (a.u.).
With “TCTATATTCTACTCAATGCTTGGTTCTAAATTGGCCTCAACGGAGTCACCTAGTGCAG” the binding signal was 24700 fluorescence intensity (a.u.).
In the case of “TTGTCAAATCATGGCGTCATTAGGCTTAAAAGATTCGTCTCGGAGTCACCTAGTGCAG”, the binding signal is reported as 4280 fluorescence intensity (a.u.).
For “GCGAACACTGAGGTGTTGACGTTGCGCTCCGCCTCGCTGTCGGAGTCACCTAGTGCAG”, the binding signal was 3840 fluorescence intensity (a.u.).
For “TGAAATGCTATGTTGGTCCAGACTTCCGCTACGAAGGAGACGGAGTCACCTAGTGCAG”, the binding signal was 65100 fluorescence intensity (a.u.).
In the case of “GATCCCGGGCCCGGCCCACTGGCCCAGTCAACTAATCCTCCGGAGTCACCTAGTGCAG”, the binding signal is reported as 53100 fluorescence intensity (a.u.).
With “TATGGACACCATCCTTGTCATTGGGTTAGGACTGGCCTTACGGAGTCACCTAGTGCAG” the binding signal was 3630 fluorescence intensity (a.u.).
In the case of “AAATGTAGTTGTAAAATCCACAAAATAGTCTAGTCAGAAGCGGAGTCACCTAGTGCAG”, the binding signal is reported as 3340 fluorescence intensity (a.u.).
